From PubChem BioAssay (Tox21)
Results filed as inconclusive are left out. Entries that show only a call come without a potency. A structure can be active in one record and inactive in another. Calls of active or inactive are those of the source. Unless noted, calls follow the shape of the dose curve; as a rule, active = well fitted curve in the direction sought with a large enough effect in the repeat runs; inconclusive = weak or mixed curves; inactive = no such curve, though single readings can be large; an effect the other way counts as inactive or inconclusive.

Columns and labels:
[1] = molecular target: Retinoic acid receptor RXR-alpha (Homo sapiens) (UniProt P19793); assay: qHTS assay to identify small molecule agonists of the RXR signaling pathway (AID 1159527; calls by dose curve; also: nearly all actives have a fitted effect of over 35% in size; also: potency is read from the fitted curve at half-maximal effect)
Outline: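 qHTS of the Tox21 10K library in GeneBLAzer RXR-alpha HEK 293T cells carrying a beta-lactamase reporter […]; 16 hr treatment, 9-cis retinoic acid as agonist control, FRET read-out.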

[2] = qHTS assay to identify small molecule agonists of the RXR signaling pathway - cell viability counter screen (AID 1159529); also: nearly all actives have a fitted effect of over 50% in size
Outline: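 Cell viability is measured by CellTiter-Glo luminescence, 30 min at room temperature, in wells already read for beta-lactamase. Engineered HEK 293T cells (RXR-alpha-UAS-bla) are dosed 16 hr at 37 C. Tetraoctyl ammonium bromide serves as positive control.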

[3] = qHTS assay to identify small molecule antagonists of the retinoid acid receptor (RAR) signaling pathway - cell viability counter screen (AID 1159551); also: nearly all actives have a fitted effect of over 35% in size
Outline: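 In this counter screen, the RARE-luciferase line C3RL4 was exposed for 6 h at 37 C and 5% CO2 to compounds with retinol at 1 uM final. Cellular ATP, read by luminescence, served as the viability measure.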

[4] = qHTS assay to identify small molecule antagonists of the retinoic acid receptor (RAR) signaling pathway (AID 1159552; also: nearly all actives have a fitted effect of over 50% in size)
Outline: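 Quantitative HTS in C3RL4 RARE-luciferase reporter cells. Compounds were added with 1 uM (final) retinol; luminescence was read after 6 hr.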

[5] = qHTS assay to identify small molecule agonists of the retinoic acid receptor (RAR) signaling pathway (AID 1159553); conditions: C3RL4 RARE luciferase reporter, agonist, 6 h; activation: at 73.3 µM (top of the series) unless noted
Outline: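 In this cell-based screen, 1,000 C3RL4 cells per well were cultured overnight, dosed with test chemicals in DMSO for 6 hr, and assessed for RARE luciferase luminescence.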

[6] = qHTS assay to identify small molecule antagonists of the estrogen related receptor (ERR) signaling pathway from Tox21 library - cell viability counter screen (AID 1224834); also: nearly all actives have a fitted effect of over 30% in size
Outline: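 Counter screen run in ERR cells (2,000 cells/well): cells pre-incubated 6 h, then treated with compounds for 17.5 h at 37 C. Fluorescence was read 30 min after CellTiter-Fluor addition.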

[7] = molecular target: Luciferin 4-monooxygenase (Photinus pyralis) (UniProt P08659); assay: qHTS assay to identify small molecule inhibitors of firefly luciferase (AID 1224835); also: nearly all actives have a fitted effect of over 25% in size
Outline: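 Inhibition of purified Photinus luciferase is measured by luminescence. Substrate levels (D-luciferin, ATP) sit at their KM values. Each compound is tested in a concentration series.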

[8] = qHTS assay to identify small molecule agonists of the constitutive androstane receptor (CAR) signaling pathway - cell viability counter screen (AID 1224836); also: nearly all actives have a fitted effect of over 45% in size
Outline: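 Counter screen multiplexed with the CAR reporter readout: HepG2 cells co-transfected with hCAR and the CYP2B6-2.2kb construct receive a 15-concentration compound series and 0.75 uM PK11195 (final), then CellTiter-Fluor fluorescence is read after 23 h.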

[9] = qHTS assay to identify small molecule antagonists of the constitutive androstane receptor (CAR) signaling pathway - cell viability counter screen (AID 1224837); also: nearly all actives have a fitted effect of over 45% in size
Outline: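 CITCO at 50 nM final was added alongside compounds (15 concentrations) to double-stable hCAR/CYP2B6-2.2kb HepG2 cells. Following 23 hr at 37 C, cell viability was quantified by CellTiter-Fluor fluorescence intensity.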

[10] = qHTS assay to identify small molecule antagonists of the estrogen related receptor signaling pathway with the pleiotropic PPARgamma coactivator (PGC) from Tox21 10K library - cell viability counter screen (AID 1224840; active = well fitted cell-killing curve with a large enough effect in the repeat runs, not every such curve was filed as active; also: nearly all actives have a fitted effect of over 40% in size)
Outline: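 Readout: fluorescence intensity from CellTiter-Fluor after 30 min at 37 C/5% CO2. Preceded by 17.5 h treatment of PGC/ERR cells with DMSO-dissolved compounds, added 6 h post-seeding.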

[11] = qHTS assay to identify small molecule antagonists of the estrogen related receptor signaling pathway with the pleiotropic PPARgamma coactivator (PGC) from Tox21 10K library (AID 1224841; call rule not given here; also: actives are mostly falling curves and most rising ones were filed inactive; nearly all actives have a fitted effect of over 50% in size)
Outline: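 One-Glo luminescence, measured after half an hour at room temperature, quantified reporter output of PGC/ERR cells. These had been plated at 2,000 per well, incubated 6 h, dosed with compounds in DMSO, then kept 18 h at 37 C.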

[12] = qHTS assay to identify small molecule agonists of the hypoxia (HIF-1) signaling pathway - cell viability counter screen (AID 1224844; calls by dose curve; also: nearly all actives have a fitted effect of over 50% in size)
Outline: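 In this counter screen, HRE-bla ME-180 cell viability after 17 hrs of compound exposure at 37C was read by CellTiter-Glo luminescence, multiplexed with the beta-lactamase reporter measurement.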

[13] = qHTS assay to identify small molecule agonists of H2AX (AID 1224845; active = well fitted activation curve with a large enough effect in the signal ratio in the repeat runs, not every such curve was filed as active; the % refers to the signal ratio)
Outline: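 Phospho-H2AX Ser139 measured by HTRF (ex 320 nm; em 665 and 620 nm) after 24 hr antibody incubation. Compounds, 15 concentrations, 0.76% DMSO, were applied to CHO-K1 cells for 3hr at 37C before lysis.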

[14] = qHTS assay to identify small molecule agonists of the hypoxia (HIF-1) signaling pathway (AID 1224846; active = well fitted activation curve with a large enough effect in the signal ratio in the repeat runs, not every such curve was filed as active; the % refers to the signal ratio)
Outline: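 ME-180 HRE-bla reporter cells; compounds in DMSO, 17 h at 37C; read-out beta-lactamase via CCF4-AM FRET.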

[15] = qHTS assay to identify small molecule agonists of H2AX - cell viability counter screen (AID 1224847; calls by dose curve; also: top concentration of the series differs between compounds; nearly all actives have a fitted effect of over 30% in size)
Outline: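 We seed wild-type CHO-K1 cells overnight, treat them for 3 hr at 37C with compounds in 15-concentration series, and quantify remaining viability by CellTiter-Glo luminescence.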

[16] = molecular target: Nuclear receptor subfamily 1 group I member 3 (Homo sapiens) (UniProt Q14994); assay: qHTS assay to identify small molecule antagonists of the constitutive androstane receptor (CAR) signaling pathway (AID 1224838); also: nearly all actives have a fitted effect of over 40% in size
Outline: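 Inhibition of CITCO-driven (50 nM final) CYP2B6 reporter expression is measured in HepG2 cells stably carrying hCAR. Fifteen compound concentrations are applied for 24 h at 37 C, followed by luciferase luminescence.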

[17] = molecular target: Nuclear receptor subfamily 1 group I member 3 (Homo sapiens) (UniProt Q14994); assay: qHTS assay to identify small molecule agonists of the constitutive androstane receptor (CAR) signaling pathway (AID 1224839); also: nearly all actives have a fitted effect of over 15% in size
Outline: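 A 15-concentration quantitative screen uses HepG2 cells co-transfected stably with human CAR and CYP2B6-2.2kb reporter. Treatment lasts 24 h with 0.75 uM PK11195 final present; ONE-Glo luminescence is the signal.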

[18] = molecular target: Thyrotropin receptor (Homo sapiens) (UniProt P16473); assay: qHTS assay to identify small molecule agonists of the thyroid stimulating hormone receptor (TSHR) signaling pathway (AID 1224843; calls by dose curve; also: nearly all actives have a fitted effect of over 45% in size)
Outline: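 Agonist activity read as cAMP rise via d2/cryptate HTRF competition, 1 h room-temperature detection, in HEK293 cells expressing TSHR. Fifteen-point titrations, each run in triplicate, with a 30 min room-temperature incubation beforehand.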

Chain of Luciferin 4-monooxygenase (Photinus pyralis) (P08659 whole entry, looked up): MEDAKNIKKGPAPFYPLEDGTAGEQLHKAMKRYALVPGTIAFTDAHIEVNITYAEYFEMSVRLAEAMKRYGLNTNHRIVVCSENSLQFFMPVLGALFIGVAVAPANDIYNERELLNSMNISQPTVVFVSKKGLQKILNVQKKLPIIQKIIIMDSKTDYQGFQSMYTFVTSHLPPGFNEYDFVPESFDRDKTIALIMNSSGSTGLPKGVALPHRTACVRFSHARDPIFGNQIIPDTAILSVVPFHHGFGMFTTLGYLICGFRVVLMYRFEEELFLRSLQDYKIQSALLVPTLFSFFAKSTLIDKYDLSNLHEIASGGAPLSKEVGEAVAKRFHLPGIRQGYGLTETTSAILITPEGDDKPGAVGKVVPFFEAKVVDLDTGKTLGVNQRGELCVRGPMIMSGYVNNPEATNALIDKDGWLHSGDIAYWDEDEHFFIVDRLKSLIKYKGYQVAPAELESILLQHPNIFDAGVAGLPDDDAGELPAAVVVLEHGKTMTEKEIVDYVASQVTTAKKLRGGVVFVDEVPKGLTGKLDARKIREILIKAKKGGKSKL
Chain of Nuclear receptor subfamily 1 group I member 3 (Homo sapiens) (Q14994 whole entry, looked up): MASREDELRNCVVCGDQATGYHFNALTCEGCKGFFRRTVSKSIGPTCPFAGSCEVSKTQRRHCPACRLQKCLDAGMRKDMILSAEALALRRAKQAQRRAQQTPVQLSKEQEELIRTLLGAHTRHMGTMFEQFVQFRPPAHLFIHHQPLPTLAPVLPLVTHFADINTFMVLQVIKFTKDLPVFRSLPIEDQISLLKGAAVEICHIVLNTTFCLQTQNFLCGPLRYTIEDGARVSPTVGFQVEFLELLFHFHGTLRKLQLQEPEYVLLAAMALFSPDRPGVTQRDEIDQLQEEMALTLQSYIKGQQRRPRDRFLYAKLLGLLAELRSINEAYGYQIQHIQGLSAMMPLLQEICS
Chain of Thyrotropin receptor (Homo sapiens) (P16473 whole entry, looked up): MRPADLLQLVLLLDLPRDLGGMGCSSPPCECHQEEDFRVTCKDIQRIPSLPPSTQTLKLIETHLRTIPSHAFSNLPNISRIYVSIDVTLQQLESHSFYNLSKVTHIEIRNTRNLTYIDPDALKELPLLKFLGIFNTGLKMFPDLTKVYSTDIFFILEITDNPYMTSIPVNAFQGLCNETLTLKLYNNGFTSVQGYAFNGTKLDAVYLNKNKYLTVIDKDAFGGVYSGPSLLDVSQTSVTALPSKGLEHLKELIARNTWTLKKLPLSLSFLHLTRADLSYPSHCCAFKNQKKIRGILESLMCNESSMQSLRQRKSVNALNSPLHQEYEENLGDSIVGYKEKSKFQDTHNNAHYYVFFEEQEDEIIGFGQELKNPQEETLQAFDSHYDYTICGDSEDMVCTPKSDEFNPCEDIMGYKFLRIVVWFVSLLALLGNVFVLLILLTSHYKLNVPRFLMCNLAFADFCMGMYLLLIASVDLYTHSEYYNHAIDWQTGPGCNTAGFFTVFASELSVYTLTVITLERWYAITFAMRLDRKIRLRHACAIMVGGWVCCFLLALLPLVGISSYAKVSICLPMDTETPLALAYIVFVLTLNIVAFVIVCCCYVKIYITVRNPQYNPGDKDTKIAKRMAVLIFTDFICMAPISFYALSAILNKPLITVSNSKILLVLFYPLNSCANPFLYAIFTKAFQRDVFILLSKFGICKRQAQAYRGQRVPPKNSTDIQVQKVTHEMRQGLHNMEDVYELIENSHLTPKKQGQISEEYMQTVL
Chain of Retinoic acid receptor RXR-alpha (Homo sapiens) (P19793 whole entry, looked up): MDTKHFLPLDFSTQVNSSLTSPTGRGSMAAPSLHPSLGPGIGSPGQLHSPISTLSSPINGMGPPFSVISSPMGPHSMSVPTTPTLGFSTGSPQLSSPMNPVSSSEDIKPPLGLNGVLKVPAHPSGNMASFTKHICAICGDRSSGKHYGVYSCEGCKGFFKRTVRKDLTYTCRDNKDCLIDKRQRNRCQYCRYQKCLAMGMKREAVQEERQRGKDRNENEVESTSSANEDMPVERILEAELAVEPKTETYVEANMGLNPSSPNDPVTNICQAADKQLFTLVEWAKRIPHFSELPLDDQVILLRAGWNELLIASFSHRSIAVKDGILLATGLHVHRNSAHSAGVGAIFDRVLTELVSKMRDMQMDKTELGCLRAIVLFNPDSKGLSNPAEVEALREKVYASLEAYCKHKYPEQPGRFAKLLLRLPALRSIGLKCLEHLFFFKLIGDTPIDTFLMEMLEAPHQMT

Structure (SMILES): OC(O)C(Cl)(Cl)Cl
- Potency [1]: inactive
- Potency [2]: inactive
- outcome [3]: inactive
- Potency [4]: inactive
- Potency [5]: inactive
- Potency [6]: inactive
- Potency [7]: inactive
- Potency [8]: inactive
- Potency [9]: inactive
- Potency [10]: inactive
- Potency [11]: inactive
- Potency [12]: inactive
- Potency [13]: inactive
- outcome [14]: inactive
- Potency [15]: inactive

Structure (SMILES): COCCl
- Potency [1]: inactive
- Potency [2]: inactive
- outcome [3]: inactive
- Potency [4]: inactive
- Potency [5]: inactive
- Potency [6]: inactive
- Potency [7]: inactive
- Potency [8]: inactive
- Potency [9]: inactive
- Potency [16]: inactive
- Potency [17]: inactive
- Potency [10]: inactive
- Potency [11]: inactive
- Potency [12]: inactive
- outcome [14]: inactive
- Potency [15]: inactive

Structure (SMILES): CCOP(OCC)OCC
- Potency [1]: 22.3 µM (active) and inactive
- Potency [2]: inactive
- outcome [3]: inactive
- Potency [4]: inactive
- Potency [5]: inactive
- Potency [6]: inactive
- Potency [8]: inactive
- Potency [9]: inactive
- Potency [16]: inactive
- Potency [17]: inactive
- Potency [10]: inactive
- Potency [12]: inactive
- outcome [14]: inactive
- Potency [15]: inactive

Structure (SMILES): CN=C=S
- Potency [1]: inactive
- Potency [2]: inactive
- outcome [3]: inactive
- Potency [5]: inactive
- Potency [6]: inactive
- Potency [7]: inactive
- Potency [8]: inactive
- Potency [9]: inactive
- Potency [16]: inactive
- Potency [17]: inactive
- Potency [10]: inactive
- Potency [11]: inactive
- Potency [18]: inactive
- Potency [12]: inactive
- Potency [13]: inactive
- outcome [14]: inactive
- Potency [15]: inactive

Structure (SMILES): BrCCBr
- Potency [1]: inactive
- Potency [2]: inactive
- outcome [3]: inactive
- Potency [4]: inactive
- Potency [5]: inactive
- Potency [6]: inactive
- Potency [7]: inactive
- Potency [8]: inactive
- Potency [9]: inactive
- Potency [16]: inactive
- Potency [17]: inactive
- Potency [10]: inactive
- Potency [11]: inactive
- Potency [18]: inactive
- Potency [12]: inactive
- Potency [13]: inactive
- outcome [14]: inactive
- Potency [15]: inactive

Structure (SMILES): Cc1cc(-c2cc(C)c(N)c(C)c2)cc(C)c1N
- Potency [1]: inactive
- Potency [2]: inactive
- outcome [3]: inactive
- Potency [4]: inactive
- Potency [5]: inactive
- Potency [6]: inactive
- Potency [8]: inactive
- Potency [9]: inactive
- Potency [16]: inactive
- Potency [17]: inactive
- Potency [10]: inactive
- Potency [12]: inactive
- outcome [14]: inactive
- Potency [15]: inactive

Structure (SMILES): CCCCOC(=O)c1ccccc1C(=O)OCCCC
- Potency [1]: inactive
- Potency [2]: inactive
- outcome [3]: inactive
- Potency [5]: inactive
- Potency [6]: inactive
- Potency [7]: inactive
- Potency [8]: inactive
- Potency [9]: inactive
- Potency [16]: inactive
- Potency [17]: inactive
- Potency [10]: inactive
- Potency [11]: inactive
- Potency [12]: inactive
- Potency [13]: inactive
- outcome [14]: inactive
- Potency [15]: inactive

Structure (SMILES): [O-][Cl+2]([O-])O
- Potency [1]: inactive
- Potency [2]: inactive
- outcome [3]: inactive
- Potency [5]: inactive
- Potency [6]: inactive
- Potency [7]: inactive
- Potency [8]: inactive
- Potency [9]: inactive
- Potency [16]: inactive
- Potency [17]: inactive
- Potency [10]: inactive
- Potency [18]: inactive
- Potency [12]: inactive
- Potency [13]: inactive
- outcome [14]: inactive
- Potency [15]: inactive

Structure (SMILES): O=c1[nH]c2ccccc2c(=O)o1
- Potency [1]: inactive
- Potency [2]: inactive
- outcome [3]: inactive
- Potency [4]: inactive
- Potency [5]: inactive
- Potency [6]: inactive
- Potency [8]: inactive
- Potency [9]: inactive
- Potency [16]: inactive
- Potency [17]: inactive
- Potency [10]: inactive
- Potency [18]: inactive
- Potency [12]: inactive
- outcome [14]: inactive
- Potency [15]: inactive
